As a reminder, the inhibition is the relative decrease from the control value, in per cent.

Each structure is given as a SMILES string. Hit rate of the full screen: of about 2,300 compounds, about 900 (39%) were called active.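 How the source made its calls: active means mean duplicate percent inhibition, scaled so buffer wells are 0 and the reference blocker 100, over three buffer SD above buffer mean; inactive means the rest.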 The list is a sample of the results.

In the assay the target is Anoctamin-1 (Mus musculus) (UniProt Q8BHY3). The experiment in a line: blockers of mouse ANO1 channel, retest – cell-based, re-confirmation, confirmation (AID 652189). Conditions: HEK293 TMEM16A/YFP-H148Q, iodide quench fluorescence, at 10 µM, ionomycin added to raise cell calcium; hits give high values.
Anoctamin-1 (Mus musculus), sequence (Q8BHY3 whole entry, looked up): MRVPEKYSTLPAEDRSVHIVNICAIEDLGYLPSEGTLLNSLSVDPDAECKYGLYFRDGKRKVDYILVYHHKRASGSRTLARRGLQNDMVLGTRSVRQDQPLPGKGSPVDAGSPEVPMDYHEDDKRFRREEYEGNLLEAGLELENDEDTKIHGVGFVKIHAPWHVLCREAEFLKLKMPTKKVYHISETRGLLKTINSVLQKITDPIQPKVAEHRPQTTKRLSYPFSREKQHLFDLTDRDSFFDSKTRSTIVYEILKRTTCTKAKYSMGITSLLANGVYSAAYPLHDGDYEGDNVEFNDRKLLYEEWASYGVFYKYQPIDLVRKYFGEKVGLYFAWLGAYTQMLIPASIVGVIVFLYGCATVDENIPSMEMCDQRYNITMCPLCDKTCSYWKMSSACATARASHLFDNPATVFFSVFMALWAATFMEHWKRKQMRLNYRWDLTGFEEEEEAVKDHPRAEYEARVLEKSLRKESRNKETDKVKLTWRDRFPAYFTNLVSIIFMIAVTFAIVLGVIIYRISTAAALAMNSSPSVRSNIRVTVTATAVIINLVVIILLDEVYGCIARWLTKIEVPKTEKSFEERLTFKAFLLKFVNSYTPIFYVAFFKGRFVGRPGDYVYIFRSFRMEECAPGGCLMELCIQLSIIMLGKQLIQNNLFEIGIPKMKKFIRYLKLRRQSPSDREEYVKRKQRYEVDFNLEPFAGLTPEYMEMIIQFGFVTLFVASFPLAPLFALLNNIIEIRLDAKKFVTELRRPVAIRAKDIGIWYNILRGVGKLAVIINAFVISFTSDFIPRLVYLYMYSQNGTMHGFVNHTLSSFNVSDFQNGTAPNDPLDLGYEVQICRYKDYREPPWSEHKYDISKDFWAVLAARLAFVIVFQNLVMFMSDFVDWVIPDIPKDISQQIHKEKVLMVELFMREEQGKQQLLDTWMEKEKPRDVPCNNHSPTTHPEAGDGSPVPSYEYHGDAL
`CCCCCn1c(=O)c(C(=O)NCc2ccccn2)c(O)c2ccccc21`: the inhibition is 23% (active). Turning to `CCOc1cccc(=NC2CCCCC2)c2c(C)[nH]c(C)c12`, the inhibition entry is “inactive”. For `CCN(CC)C(=O)c1ccc(NC(=O)c2cc(-n3cnnc3)ccc2Cl)cc1`, the inhibition result was “inactive”.

Source of the values: PubChem BioAssay AID652189 (Johns Hopkins Ion Channel Center, 2013).
